In article PMC5540273 (PLoS ONE, 2017):

Columns and labels:
Details in all cases: concentration: 1 μM, replicates: in singlicate; n = 1
TAK1 = tested on: T1, TAK1
T1 construct: gene MAP3K7

TAOK1 = tested on: TAOK1
TAOK2 = tested on: TAOK2
TAOK3 = tested on: TAOK3
TBK1 = tested on: TBK1
TEC = tested on: TEC
TESK1 = tested on: TESK1
TGFBR1 = tested on: TGFBR1
TGFBR2 = tested on: TGFBR2
TIE1 = tested on: TIE1
TIE2 = tested on: T2, TIE2
T2 construct: gene TEK

TLK1 = tested on: TLK1
TLK2 = tested on: TLK2
TNIK = tested on: TNIK
TNK1 = tested on: TNK1
TNK2 = tested on: TNK2
TNNI3K = tested on: TNNI3K
TRKA = tested on: T3, TRKA
T3 construct: gene NTRK1

TRKB = tested on: TRKB
TRKC = tested on: T4, TRKC
T4 construct: gene NTRK3
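Note: KINOMEscan kinase panel screen.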

SMILES	%Inh (TAK1) [%]	%Inh (TAOK1) [%]	%Inh (TAOK2) [%]	%Inh (TAOK3) [%]	%Inh (TBK1) [%]	%Inh (TEC) [%]	%Inh (TESK1) [%]	%Inh (TGFBR1) [%]	%Inh (TGFBR2) [%]	%Inh (TIE1) [%]	%Inh (TIE2) [%]	%Inh (TLK1) [%]	%Inh (TLK2) [%]	%Inh (TNIK) [%]	%Inh (TNK1) [%]	%Inh (TNK2) [%]	%Inh (TNNI3K) [%]	%Inh (TRKA) [%]	%Inh (TRKB) [%]	%Inh (TRKC) [%]
COc1cc2ncn(-c3cc(OCc4ccncc4Br)c(C(N)=O)s3)c2cc1OC [GW854278]	0	4	0	0	24	2	26	17	0	31	6	18	0	39	33	0	18	0	0	7
CCC(=O)c1c(-c2ccccc2)c2cc(Cl)ccc2c(=O)n1Cc1cc(C(=O)NC2CC2)n(C)n1	3	0	0	0	0	2	23	8	0	6	0	8	0	0	0	0	0	0	0	7
Cc1c(Cn2c(C)nn3c(=O)cc(N4CCO[C@H](C)C4)nc23)cccc1C(F)(F)F [GSK2373690]	0	0	9	0	1	0	34	0	4	10	0	0	0	0	0	13	4	0	6	11
OCCCNc1nccc(-c2c(-c3cccc(C(F)(F)F)c3)nn3cc(C(F)(F)F)ccc23)n1 [GW630813]	0	0	0	0	10	0	11	0	0	0	0	6	0	3	0	0	0	0	7	3
CCc1nc(-c2cccc(C)c2)c(-c2ccncc2)s1	0	0	14	0	35	0	0	0	13	0	12	24	0	59	2	0	0	11	0	0
COc1cc2nccc(Nc3cccc(Oc4ccccc4)c3)c2cc1OC.Cl [GW284543]	0	0	0	0	0	45	3	41	0	9	12	0	0	0	0	12	10	34	5	2
COc1ccc(Nc2nccc(N3CCC(NS(=O)(=O)c4ccc(NC(C)=O)cc4)C3)n2)cc1 (stereo not shown) [GSK1379729]	0	2	0	2	11	3	16	7	7	20	8	0	0	0	18	12	100	65	0	19
Cc1nnc(-c2ccc(C)c(-c3ccc(C(=O)O)cc3)c2)o1 [GW608005]	0	0	0	2	2	0	0	0	0	15	0	0	0	0	0	0	0	0	20	0
C[C@@H]1CC[C@H](C(=O)NC2CCCCC2)CN1c1cc(-c2ccc3c(N)n[nH]c3c2)nc(N)n1 [GSK2291363]	0	0	0	0	30	9	34	16	0	15	0	5	0	8	0	18	5	9	0	0
COc1cc2nccc(Nc3ccc(OCc4ccc(NC(C)=O)cc4)cc3)c2cc1OC.Cl [GW440135]	0	0	0	1	0	0	13	21	5	1	1	0	0	0	0	16	0	37	0	21
CCC(=O)c1c(-c2ccccc2)c2cc(Cl)ccc2c(=O)n1Cc1cc(S(C)(=O)=O)n(CC(F)F)n1	0	8	11	0	24	0	11	7	0	0	2	0	0	0	0	0	0	0	0	1
